# This is a sample that favours compounds with a hit; in the whole collection about 2.4% have one here.
# CHRM1 PAM = human CHRM1 positive allosteric modulation | P11229 | CHO-K1 hM1, Fluo-8 calcium fluorescence, ACh EC20; 0% = ACh EC20, 100% = maximal ACh | activation, % at 3 µM | 360,000 compounds, 0.088% hits; in the data active = activation above about 19%, passing the limit was not always enough
# Target sequence (P11229 whole entry, looked up): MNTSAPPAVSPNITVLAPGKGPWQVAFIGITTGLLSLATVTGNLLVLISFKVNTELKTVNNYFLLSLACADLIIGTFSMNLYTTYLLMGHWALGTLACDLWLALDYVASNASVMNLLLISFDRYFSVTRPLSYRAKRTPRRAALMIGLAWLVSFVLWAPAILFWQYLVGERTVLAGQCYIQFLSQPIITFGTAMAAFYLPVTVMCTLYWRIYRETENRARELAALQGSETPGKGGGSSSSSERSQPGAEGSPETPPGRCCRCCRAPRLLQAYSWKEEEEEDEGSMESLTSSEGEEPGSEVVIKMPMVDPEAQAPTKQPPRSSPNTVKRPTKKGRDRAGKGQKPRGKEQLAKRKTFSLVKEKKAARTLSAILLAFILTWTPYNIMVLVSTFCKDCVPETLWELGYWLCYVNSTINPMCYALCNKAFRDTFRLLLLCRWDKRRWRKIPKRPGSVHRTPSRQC
# M1 ag parental = M1 agonist counterscreen hit in parental CHO-K1 cells; 360,000 compounds, 0.48% hits; activation, % at 3 µM; Fluo-8 calcium fluorescence; scaled to maximal ATP response, vehicle zero; in the data active = activation above about 15%;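 note: untransfected CHO-K1 host cells lacking M1 receptor as counterscreen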
# M1 antag = human CHRM1 antagonism | CHO-K1 hM1, Fluo-8 calcium fluorescence, ACh EC80 antagonist | inhibition, % at 3 µM | AID 588852 | 360,000 compounds, 1.3% hits | P11229;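 active = percent inhibition above its own plate's cutoff, namely the mean of that plate's compound wells plus 3 SD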;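 note: peak over basal fluorescence ratio during 140 s after agonist addition; 0% = ACh EC80 plus DMSO and 100% = DMSO alone without agonist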
# CHO-K1 Ca antag = M1 antagonist counterscreen hit in parental CHO-K1 cells. ATP-induced calcium, Fluo-8 fluorescence. inhibition, % at 3 µM. 360,000 compounds, 0.6% hits. AID 602250;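 active = inhibition above a per-plate cutoff, the plate's mean sample inhibition plus 3 SD, cut at about 24% in these data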;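 note: 0% = DMSO plus EC80 ATP and 100% = DMSO alone without ATP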
# M1 PAM parental = counter-screen for M1 PAMs: effect in parental CHO-K1 cells | 360,000 compounds, 0.02% hits | activation, % at 3 µM | ATP EC20, Fluo-8 calcium fluorescence; 0% at ATP EC20, 100% at ATP max;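 active = activation above the run cutoff, the mean activation of all test compounds plus 3 SD, cut at about 40% in these data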;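 note: peak over basal fluorescence ratio in a 140 s read after ATP addition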
# CHRM1 agonist = human M1 muscarinic receptor agonism; CHO-K1 hM1, Fluo-8 calcium fluorescence, agonist mode; 0% DMSO, 100% acetylcholine EC100; activation, % at 3 µM; 360,000 compounds, 0.33% hits;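 active = activation above the run's mean compound activation plus 3 SD, cut at about 16% in these data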;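 note: peak over basal fluorescence ratio within a 140 s kinetic read after compound addition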
# An asterisk follows results filed as active.
SMILES,CHRM1 PAM,M1 ag parental,M1 antag,CHO-K1 Ca antag,M1 PAM parental,CHRM1 agonist
CCOC(=O)C1(CCOc2ccccc2)CCN(Cc2ccncc2)CC1,-8,2,8,18,1,-13
CCCCn1c(=O)nc2n(-c3ccc(Cl)cc3)c3ccccc3cc-2c1=O,-1,-1,-4,27*,-16,-5
CCN(CC)S(=O)(=O)c1cc(NC(=O)NCCCl)ccc1C,3,0,2,-8,7,-3
CC(NC(=O)COC(=O)c1ccccc1O)c1ccccc1 (stereo not drawn),10,1,-14,-2,4,1
CSc1cccc(NS(=O)(=O)c2cc(Br)cnc2N)c1,-24,2,63*,-17,-1,-6
COC(=O)c1ccc(CN2C(=O)NC(Cc3c[nH]c4ccccc34)C2=O)cc1 (stereo not drawn),-5,15*,8,0,-5,1
Cc1cc(C(=O)Nc2cccc(-c3ccc(N4CCOCC4)nn3)c2)ccc1[N+](=O)[O-],-17,5,35*,18,-9,-3
CN(Cc1nccs1)C(=O)c1ccc2nc(Cc3ccccc3F)oc2c1,5,1,-1,-6,-17,-1
Cc1ccccc1SCC(=O)OCC(=O)NCc1ccccc1,2,0,-5,-8,-3,-4
O=C(NCCCc1ccc(F)cc1)C1CCC(=O)N(CC2CCCCC2)C1 (stereo not drawn),12,3,-12,-15,23,-1
CCCCOc1ccc(C(=O)NCC(=O)N2CCN(C/C=C/c3ccccc3)CC2)cc1,-22,3,44*,6,-13,12
C[C@@H]1CCCCO[C@H](CN(C)S(=O)(=O)c2cccs2)[C@H](C)CN([C@@H](C)CO)C(=O)c2cc(NC(=O)NC3CCCCC3)ccc2O1,-2,0,-10,-11,20,-7
CCC(c1nnc(SCC(=O)Nc2cc(S(C)(=O)=O)ccc2Cl)n1Cc1ccccc1)N(C)C (stereo not drawn),7,1,-14,-3,12,-5
CCCN1CCc2c(sc(NC(=S)NC(=O)c3ccccc3)c2C#N)C1,-7,46*,19,16,-1,37*
O=C(CSc1nn(-c2ccccc2)c(=S)s1)Nn1cnnc1,3,0,-10,-4,6,-1
CCC(=O)c1ccc(OCC(=O)Nc2nc(C)cs2)cc1,4,2,-10,-5,7,1
COc1ccc(NC(=O)c2ccccc2)c([N+](=O)[O-])c1,9,1,-9,-8,5,-2
O=C(Nc1nc2ccccc2s1)C1CCN(S(=O)(=O)c2cc([N+](=O)[O-])ccc2Cl)CC1,-17,9,53*,40*,-20,-1
O=C(Nc1cccc(Br)c1)c1ccc(Cl)c(S(=O)(=O)N2CCOCC2)c1,-28,14,43*,5,-13,1
CCCN(CCC)S(=O)(=O)c1ccc(C(=O)Nc2c(C)n(C)n(-c3ccccc3)c2=O)cc1,0,0,39*,-15,13,-6
COCCn1nnnc1C(c1cccc(OC)c1OC)N1CCN(C(=O)c2ccco2)CC1 (stereo not drawn),7,0,-2,-11,4,-2
CCCCOc1c(Br)cc(CNCCCN2CCOCC2)cc1OC,12,5,-12,-9,23,-2
O=C(C(=O)N1CCOCC1)c1cn(CCOc2ccccc2)c2ccccc12,3,5,-1,-5,5,-7
COc1cc(OC)cc(C(=O)NCC(C)NC(=O)c2cc(OC)cc(OC)c2)c1 (stereo not drawn),-2,1,1,-8,14,-2
CCn1c(SCC(=O)NNC(=S)Nc2ccc(C)cc2)nnc1-c1ccc(Cl)cc1,11,16*,-12,-5,27,-6
SMILES,CHRM1 PAM,M1 ag parental,M1 antag,CHO-K1 Ca antag,M1 PAM parental,CHRM1 agonist
Cc1ccccc1OCc1nc2ccccc2n1C,5,0,-9,-13,20,-6
NC(=O)c1ccsc1NC(=O)COC(=O)CCOc1ccccc1,-12,17*,15,2,-13,5
NC(=O)COC(=O)c1ccccc1SCC(=O)NC1CCCCCC1,12,1,-8,-6,14,-2
Cc1cccc(CCN2C(Nc3ccccc3)=NC[C@@H]2CC(C)C)c1,-36,64*,57*,37*,-22,53*
Cc1ccc(NC(=O)CSc2ccc(S(=O)(=O)N3CCCC3)cn2)cc1F,-6,16*,5,-2,15,-1
Cc1ccccc1NS(=O)(=O)c1cc2c3c(c1)CC(=O)N3CCC2,4,17*,-2,5,6,3
CSc1nc(Cc2ccccc2)nc2ccccc12,-2,-1,10,24*,-5,-6
O=C(NC1CC2CCCC(C1)N2Cc1ccccc1)c1cccc(Cl)c1 (stereo not drawn),-14,1,22,-1,-10,-7
CCOC(=O)C1CCCN(C(=S)Nc2cc(C)cc(C)c2)C1 (stereo not drawn),-14,0,68*,11,-4,63*
NS(=O)(=O)c1ccc(-n2cccc2C=O)cc1,7,18*,2,3,1,-8
C=CCC1(CC=C)CCCN1C(=O)c1cc(COc2cncc(Cl)c2)on1,-13,10,40*,22,1,-1
O=C1CCN2C=Nc3cccc4ccc1c2c34,-3,18*,-13,-2,-8,25*
COc1ccc(-c2coc3c(C(=O)Nc4cccc(NS(C)(=O)=O)c4)cccc23)c(C)c1,-6,2,10,1,5,-1
Cc1ccnc(NC(=O)CCCc2c[nH]c3ccccc23)c1,15,2,-22,-7,11,-2
O=C(NCCCN1CCOCC1)c1ccc(Sc2cccc(Cl)c2)c([N+](=O)[O-])c1,-27,2,83*,-5,6,-13
COC(=O)CN1C(=O)[C@H]2[C@@H](c3ccc(C)o3)N3C(=O)CN(CC4CC4)C(=O)[C@@]3(C)[C@H]2C1=O,14,1,-8,-22,18,-1
CCCCSCCCNC(=O)c1ccc2c(c1)N(CC)C(=O)c1ccccc1S2=O (stereo not drawn),1,-1,-12,-14,4,-10
COc1ccc(C2CC=C(C(C)=O)CN2S(=O)(=O)c2ccccc2)cc1 (stereo not drawn),13,2,-7,24*,7,-5
